Drawing on PMC7862700, “An all-to-all approach to the identification of sequence-specific readers for epigenetic DNA modifications on cytosine”, this text covers binding signal for one sequence.

Common to all, as to experiment: DAPPL (digital affinity profiling via proximity ligation, sequencing); 10 mM Tris-HCl pH 7.5, 50 mM NaCl, 1 mM DTT, 4% glycerol, room temperature, 30 min; GST-TFs on glutathione beads, 16-mer random dsDNA library, 0.1% formaldehyde crosslink after washing; high values mean tight binding
What all share (details): protein: recombinant; tags: N-terminal GST; dsDNA, one strand shown

The target in one assay is T1, ELK1 (Homo sapiens, UniProt P19419 1-428).
T1 sequence: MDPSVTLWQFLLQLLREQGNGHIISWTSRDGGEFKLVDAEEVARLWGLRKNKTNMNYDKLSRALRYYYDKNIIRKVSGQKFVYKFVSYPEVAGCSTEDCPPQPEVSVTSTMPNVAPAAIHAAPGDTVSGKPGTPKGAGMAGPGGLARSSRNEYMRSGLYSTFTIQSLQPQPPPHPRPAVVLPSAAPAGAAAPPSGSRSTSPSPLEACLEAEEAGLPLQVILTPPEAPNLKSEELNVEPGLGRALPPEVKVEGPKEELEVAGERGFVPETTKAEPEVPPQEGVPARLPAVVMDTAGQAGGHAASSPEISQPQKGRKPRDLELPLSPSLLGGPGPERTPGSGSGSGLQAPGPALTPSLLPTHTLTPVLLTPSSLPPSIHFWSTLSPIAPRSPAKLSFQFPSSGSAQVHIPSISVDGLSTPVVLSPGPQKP
The procedure, abridged: (§1)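 GST fusions of human transcription factors were expressed in yeast and captured with glutathione beads. Once given DNA barcodes and pooled alongside a tag-only sample, they were incubated for 30 min at room temperature with 200 nmole of a random double-stranded 16-mer DNA library in Tris/NaCl/DTT/glycerol buffer, then washed, crosslinked (0.1% formaldehyde), proximity-ligated, PCR-amplified and sequenced on an Illumina NextSeq500. The binding signal of each hexamer is its read frequency for a factor divided by its frequency for the tag-only sample.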

In another assay the target is T2, GABPA (Homo sapiens, UniProt Q06546 1-454).
T2 sequence: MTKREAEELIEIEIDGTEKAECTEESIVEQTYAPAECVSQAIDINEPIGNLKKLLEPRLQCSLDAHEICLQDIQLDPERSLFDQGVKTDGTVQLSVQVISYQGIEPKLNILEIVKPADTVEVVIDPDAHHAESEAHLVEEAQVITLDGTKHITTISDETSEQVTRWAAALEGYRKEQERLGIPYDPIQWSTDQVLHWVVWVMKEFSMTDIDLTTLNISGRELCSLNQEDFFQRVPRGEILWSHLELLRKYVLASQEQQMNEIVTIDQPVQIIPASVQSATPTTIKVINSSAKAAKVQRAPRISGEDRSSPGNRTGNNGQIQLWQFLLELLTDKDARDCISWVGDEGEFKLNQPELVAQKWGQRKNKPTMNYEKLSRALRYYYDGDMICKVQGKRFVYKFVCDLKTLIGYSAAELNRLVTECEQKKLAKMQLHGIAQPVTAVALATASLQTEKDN
Summed up: as §1

A further assay has as its target ELF1 (Homo sapiens, UniProt P32519 1-619). Summed up: as §1
A further assay concerns the target T3, EHF (Homo sapiens, UniProt Q9NZC4 1-300).
T3 sequence: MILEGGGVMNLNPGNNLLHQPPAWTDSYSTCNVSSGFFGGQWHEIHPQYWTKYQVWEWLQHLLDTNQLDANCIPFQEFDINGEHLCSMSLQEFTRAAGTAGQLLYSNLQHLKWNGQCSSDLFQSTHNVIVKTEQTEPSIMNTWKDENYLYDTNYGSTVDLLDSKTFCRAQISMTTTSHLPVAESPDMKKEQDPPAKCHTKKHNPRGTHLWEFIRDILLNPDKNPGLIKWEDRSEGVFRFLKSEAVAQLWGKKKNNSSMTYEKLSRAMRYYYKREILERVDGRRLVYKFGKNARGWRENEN
The procedure, abridged:
as §1

Another assay addresses SPIB (Homo sapiens, UniProt Q01892 1-262). Summed up: as §1
A further assay addresses T4, FEV (Homo sapiens, UniProt Q99581 1-238).
T4 sequence: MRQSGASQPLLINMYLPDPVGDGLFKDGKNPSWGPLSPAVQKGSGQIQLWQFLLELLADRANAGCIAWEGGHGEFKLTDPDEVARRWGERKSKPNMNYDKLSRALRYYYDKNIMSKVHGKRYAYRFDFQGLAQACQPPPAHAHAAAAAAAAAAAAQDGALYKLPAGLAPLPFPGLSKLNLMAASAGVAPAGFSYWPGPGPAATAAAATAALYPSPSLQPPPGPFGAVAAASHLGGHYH
The procedure, abridged:
as §1

The target in the next assay is ETV5 (Homo sapiens, UniProt P41161 1-510). Summed up: as §1
A further assay has as its target ELF4 (Homo sapiens, UniProt Q99607 1-663). Summed up: as §1
Another assay addresses T5, ELK4 (Homo sapiens, UniProt P28324-2 1-405).
T5 sequence: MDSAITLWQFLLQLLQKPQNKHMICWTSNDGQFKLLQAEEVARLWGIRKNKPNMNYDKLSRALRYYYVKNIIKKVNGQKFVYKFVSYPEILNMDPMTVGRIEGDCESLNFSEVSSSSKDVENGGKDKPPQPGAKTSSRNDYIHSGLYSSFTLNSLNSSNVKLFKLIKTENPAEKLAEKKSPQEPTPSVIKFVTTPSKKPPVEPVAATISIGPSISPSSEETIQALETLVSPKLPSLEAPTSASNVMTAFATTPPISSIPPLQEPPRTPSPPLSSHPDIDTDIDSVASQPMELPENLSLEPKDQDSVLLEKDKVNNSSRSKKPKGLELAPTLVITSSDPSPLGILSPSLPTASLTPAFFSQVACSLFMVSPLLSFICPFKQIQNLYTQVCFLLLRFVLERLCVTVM
The procedure, abridged: as §1

The target in a further assay is T6, ETV2 (Homo sapiens, UniProt O00321 1-342).
T6 sequence: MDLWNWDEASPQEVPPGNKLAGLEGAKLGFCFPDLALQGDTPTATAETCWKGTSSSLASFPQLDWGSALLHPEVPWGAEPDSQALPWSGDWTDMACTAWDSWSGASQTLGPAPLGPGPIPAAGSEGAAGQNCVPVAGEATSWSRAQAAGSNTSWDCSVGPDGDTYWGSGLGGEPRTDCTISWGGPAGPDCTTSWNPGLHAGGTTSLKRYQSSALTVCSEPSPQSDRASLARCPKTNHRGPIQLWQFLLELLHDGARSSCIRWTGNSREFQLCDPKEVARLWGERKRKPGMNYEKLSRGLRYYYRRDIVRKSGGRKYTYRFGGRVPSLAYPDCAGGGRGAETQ
Summed up:
as §1

A further assay has as its target T7, ELF3 (Homo sapiens, UniProt P78545 1-371).
T7 sequence: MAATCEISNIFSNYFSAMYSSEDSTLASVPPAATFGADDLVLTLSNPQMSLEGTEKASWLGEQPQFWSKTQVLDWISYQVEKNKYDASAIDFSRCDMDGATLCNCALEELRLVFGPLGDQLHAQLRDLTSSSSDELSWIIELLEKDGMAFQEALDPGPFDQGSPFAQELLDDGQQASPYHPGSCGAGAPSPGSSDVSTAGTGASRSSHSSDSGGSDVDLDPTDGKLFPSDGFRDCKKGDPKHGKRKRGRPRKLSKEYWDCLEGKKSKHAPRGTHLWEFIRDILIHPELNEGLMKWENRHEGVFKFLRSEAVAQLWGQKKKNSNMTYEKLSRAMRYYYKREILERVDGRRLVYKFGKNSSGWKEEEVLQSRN
The procedure, abridged: as §1

In the next assay the target is ETV1 (Homo sapiens, UniProt P50549 1-477). Summed up:
as §1

For another assay, the target named is T8, ERF (Homo sapiens, UniProt P50548 1-548).
T8 sequence: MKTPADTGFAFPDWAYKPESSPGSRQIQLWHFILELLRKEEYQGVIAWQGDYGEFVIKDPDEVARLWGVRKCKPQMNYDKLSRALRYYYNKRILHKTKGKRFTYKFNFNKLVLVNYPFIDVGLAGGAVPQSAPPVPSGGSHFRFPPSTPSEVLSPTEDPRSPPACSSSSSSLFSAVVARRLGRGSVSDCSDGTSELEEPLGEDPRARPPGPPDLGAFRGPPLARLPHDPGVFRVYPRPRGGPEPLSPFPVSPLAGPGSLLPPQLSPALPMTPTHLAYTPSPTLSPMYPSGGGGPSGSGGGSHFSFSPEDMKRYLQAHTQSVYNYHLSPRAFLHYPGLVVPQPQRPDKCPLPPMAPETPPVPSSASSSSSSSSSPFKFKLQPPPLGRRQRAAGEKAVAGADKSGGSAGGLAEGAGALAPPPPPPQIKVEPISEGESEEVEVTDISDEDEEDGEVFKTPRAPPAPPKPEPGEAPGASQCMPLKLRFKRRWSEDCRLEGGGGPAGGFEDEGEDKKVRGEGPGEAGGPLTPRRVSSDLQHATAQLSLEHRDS
The procedure, abridged: as §1

In another assay the target is T9, ETV3L (Homo sapiens, UniProt Q6ZN32 1-361).
T9 sequence: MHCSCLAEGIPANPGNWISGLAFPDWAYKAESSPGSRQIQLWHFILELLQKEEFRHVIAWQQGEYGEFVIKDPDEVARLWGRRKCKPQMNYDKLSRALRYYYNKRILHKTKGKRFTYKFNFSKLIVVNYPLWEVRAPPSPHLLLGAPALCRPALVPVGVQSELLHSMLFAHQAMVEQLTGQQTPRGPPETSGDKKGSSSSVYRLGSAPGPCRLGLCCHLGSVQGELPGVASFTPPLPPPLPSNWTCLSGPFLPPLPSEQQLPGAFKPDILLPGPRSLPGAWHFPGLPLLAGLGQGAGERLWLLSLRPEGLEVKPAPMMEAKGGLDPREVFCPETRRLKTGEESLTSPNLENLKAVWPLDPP
The procedure, abridged: as §1

The target of the next assay is T10, ETS2 (Homo sapiens, UniProt P15036 1-469).
T10 sequence: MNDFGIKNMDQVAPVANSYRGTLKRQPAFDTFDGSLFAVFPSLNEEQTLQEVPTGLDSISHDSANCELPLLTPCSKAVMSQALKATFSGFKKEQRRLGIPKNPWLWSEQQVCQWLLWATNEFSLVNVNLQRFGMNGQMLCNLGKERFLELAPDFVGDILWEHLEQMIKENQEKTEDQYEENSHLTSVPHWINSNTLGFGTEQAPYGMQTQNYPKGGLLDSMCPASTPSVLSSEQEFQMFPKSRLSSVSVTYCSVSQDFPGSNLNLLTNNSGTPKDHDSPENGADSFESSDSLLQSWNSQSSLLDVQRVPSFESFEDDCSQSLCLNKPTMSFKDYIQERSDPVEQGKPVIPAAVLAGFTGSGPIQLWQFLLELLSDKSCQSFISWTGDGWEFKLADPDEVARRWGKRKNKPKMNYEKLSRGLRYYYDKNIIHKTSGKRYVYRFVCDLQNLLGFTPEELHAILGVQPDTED
The procedure, abridged: as §1

Another assay deals with T11, SPDEF (Homo sapiens, UniProt O95238 1-335).
T11 sequence: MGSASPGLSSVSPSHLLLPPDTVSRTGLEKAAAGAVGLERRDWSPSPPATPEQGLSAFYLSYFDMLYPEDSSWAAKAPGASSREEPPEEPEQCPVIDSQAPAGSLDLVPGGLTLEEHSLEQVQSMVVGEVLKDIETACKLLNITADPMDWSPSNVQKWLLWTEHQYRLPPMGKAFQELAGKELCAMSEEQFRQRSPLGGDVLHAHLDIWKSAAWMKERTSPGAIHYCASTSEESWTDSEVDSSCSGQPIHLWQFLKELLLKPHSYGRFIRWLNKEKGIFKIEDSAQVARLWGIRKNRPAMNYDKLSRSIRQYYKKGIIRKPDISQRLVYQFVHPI
Summed up:
as §1

A further assay has as its target T12, ETV7 (Homo sapiens, UniProt Q9Y603 1-341).
T12 sequence: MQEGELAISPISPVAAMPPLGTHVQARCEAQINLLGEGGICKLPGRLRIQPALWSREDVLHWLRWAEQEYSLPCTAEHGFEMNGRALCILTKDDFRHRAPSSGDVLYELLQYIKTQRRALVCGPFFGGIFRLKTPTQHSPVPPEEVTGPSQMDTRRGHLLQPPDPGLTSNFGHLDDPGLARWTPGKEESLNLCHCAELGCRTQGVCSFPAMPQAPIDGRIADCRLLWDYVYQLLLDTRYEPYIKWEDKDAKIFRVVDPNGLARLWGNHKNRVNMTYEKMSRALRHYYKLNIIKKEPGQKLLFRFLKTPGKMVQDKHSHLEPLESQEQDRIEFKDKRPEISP
The procedure, abridged:
as §1

Another assay concerns the target T13, ETV3 (Homo sapiens, UniProt P41162-2 1-143).
T13 sequence: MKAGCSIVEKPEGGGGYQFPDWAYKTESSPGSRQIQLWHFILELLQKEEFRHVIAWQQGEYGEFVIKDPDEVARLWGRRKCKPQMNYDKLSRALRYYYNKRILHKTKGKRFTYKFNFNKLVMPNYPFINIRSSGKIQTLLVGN
Summed up: as §1

The target in the next assay is ETV6 (Homo sapiens, UniProt P41212 1-452). The procedure, abridged: as §1
ETV6, sequence (P41212 whole entry): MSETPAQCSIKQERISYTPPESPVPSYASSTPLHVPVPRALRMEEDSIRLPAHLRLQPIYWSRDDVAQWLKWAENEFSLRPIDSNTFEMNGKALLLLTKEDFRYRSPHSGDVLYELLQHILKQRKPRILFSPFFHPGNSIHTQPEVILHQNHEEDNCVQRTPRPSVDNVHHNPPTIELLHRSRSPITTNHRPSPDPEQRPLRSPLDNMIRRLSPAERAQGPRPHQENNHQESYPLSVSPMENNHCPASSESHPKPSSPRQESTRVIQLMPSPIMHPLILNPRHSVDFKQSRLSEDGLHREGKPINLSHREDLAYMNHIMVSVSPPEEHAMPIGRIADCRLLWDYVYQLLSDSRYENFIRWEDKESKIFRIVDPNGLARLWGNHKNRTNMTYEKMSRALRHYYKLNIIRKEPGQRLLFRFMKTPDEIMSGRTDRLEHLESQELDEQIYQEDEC

ETV5, sequence (P41161 whole entry): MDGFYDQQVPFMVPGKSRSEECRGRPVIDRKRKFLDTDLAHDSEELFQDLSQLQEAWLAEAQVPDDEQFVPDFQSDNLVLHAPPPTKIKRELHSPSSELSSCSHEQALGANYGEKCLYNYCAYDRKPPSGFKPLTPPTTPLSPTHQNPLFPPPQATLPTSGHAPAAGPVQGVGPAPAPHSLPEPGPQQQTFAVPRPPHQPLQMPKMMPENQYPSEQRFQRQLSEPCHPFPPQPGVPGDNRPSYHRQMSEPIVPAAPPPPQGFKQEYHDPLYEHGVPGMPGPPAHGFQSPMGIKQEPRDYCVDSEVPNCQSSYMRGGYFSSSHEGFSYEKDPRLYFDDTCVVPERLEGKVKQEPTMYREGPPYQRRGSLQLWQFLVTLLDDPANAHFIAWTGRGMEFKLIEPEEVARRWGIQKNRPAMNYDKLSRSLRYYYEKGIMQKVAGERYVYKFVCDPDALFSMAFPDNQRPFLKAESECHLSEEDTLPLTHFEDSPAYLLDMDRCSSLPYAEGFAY
SPIB, sequence (Q01892 whole entry): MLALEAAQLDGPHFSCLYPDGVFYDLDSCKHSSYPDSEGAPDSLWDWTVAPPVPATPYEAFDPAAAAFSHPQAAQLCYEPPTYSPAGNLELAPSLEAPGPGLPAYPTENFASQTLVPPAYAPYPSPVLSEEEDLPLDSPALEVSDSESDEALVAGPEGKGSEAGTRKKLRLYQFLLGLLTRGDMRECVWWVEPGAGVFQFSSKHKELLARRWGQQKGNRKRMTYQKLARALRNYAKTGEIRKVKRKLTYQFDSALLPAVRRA
ELF1, sequence (P32519 whole entry): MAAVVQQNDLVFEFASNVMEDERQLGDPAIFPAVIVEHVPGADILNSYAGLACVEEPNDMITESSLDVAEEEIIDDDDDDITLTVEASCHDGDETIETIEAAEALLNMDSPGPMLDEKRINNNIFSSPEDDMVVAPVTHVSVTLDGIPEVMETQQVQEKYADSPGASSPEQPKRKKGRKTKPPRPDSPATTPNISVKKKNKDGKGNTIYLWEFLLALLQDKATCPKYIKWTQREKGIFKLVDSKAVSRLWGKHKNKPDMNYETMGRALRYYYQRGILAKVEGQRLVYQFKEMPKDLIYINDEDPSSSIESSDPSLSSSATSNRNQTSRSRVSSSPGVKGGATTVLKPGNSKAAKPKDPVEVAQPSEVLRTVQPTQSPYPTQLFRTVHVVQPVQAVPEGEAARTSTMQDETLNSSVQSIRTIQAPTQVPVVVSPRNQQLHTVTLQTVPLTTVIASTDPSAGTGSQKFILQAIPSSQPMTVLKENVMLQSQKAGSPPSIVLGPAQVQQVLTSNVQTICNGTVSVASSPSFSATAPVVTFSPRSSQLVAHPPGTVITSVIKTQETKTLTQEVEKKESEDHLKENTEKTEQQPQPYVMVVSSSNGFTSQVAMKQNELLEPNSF
ELF4, sequence (Q99607 whole entry): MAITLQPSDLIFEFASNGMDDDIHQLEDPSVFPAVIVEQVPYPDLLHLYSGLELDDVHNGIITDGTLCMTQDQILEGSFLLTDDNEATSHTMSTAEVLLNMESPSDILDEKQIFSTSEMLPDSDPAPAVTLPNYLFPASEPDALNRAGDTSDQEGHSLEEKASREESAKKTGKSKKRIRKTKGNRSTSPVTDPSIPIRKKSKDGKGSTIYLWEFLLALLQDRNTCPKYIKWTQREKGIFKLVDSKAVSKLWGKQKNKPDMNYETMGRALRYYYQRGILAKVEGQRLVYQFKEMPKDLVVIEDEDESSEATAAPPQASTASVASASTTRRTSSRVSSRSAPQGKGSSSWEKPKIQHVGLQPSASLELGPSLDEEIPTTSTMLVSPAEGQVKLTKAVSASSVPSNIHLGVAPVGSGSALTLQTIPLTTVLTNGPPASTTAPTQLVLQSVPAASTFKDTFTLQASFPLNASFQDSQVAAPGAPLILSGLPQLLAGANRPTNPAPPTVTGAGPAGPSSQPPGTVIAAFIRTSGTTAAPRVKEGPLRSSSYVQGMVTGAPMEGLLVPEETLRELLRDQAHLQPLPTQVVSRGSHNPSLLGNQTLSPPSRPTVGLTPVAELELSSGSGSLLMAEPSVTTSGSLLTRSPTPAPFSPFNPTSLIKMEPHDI
ETV1, sequence (P50549 whole entry): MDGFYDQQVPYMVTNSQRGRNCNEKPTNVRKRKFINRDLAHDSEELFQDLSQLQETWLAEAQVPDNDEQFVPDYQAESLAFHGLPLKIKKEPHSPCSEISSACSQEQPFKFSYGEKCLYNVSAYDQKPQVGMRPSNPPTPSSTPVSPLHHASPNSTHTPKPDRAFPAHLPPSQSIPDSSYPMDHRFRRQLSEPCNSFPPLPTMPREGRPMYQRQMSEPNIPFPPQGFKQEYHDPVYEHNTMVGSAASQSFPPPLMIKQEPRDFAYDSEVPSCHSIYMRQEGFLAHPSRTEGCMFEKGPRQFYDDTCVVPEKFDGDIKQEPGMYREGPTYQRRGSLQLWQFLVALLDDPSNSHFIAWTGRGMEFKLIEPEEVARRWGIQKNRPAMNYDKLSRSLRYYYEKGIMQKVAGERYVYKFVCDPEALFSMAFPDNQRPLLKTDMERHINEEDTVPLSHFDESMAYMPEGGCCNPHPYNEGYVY

For the sequence CATTAA, the binding signal with ELK1 was 1 fold enrichment (6-mer frequency, TF over GST control); in the assay with GABPA it was 1.12 fold enrichment (6-mer frequency, TF over GST control); in the assay with ELF1 it was 1.07 fold enrichment (6-mer frequency, TF over GST control); with EHF it was 1.01 fold enrichment (6-mer frequency, TF over GST control); in the assay with SPIB it was 1.04 fold enrichment (6-mer frequency, TF over GST control); with FEV, 1.01 fold enrichment (6-mer frequency, TF over GST control). In addition, the binding signal in the assay with ETV5 was 1.07 fold enrichment (6-mer frequency, TF over GST control); in the assay with ELF4, 1.07 fold enrichment (6-mer frequency, TF over GST control); with ELK4 it was 1.02 fold enrichment (6-mer frequency, TF over GST control); with ETV2, 1.04 fold enrichment (6-mer frequency, TF over GST control); with ELF3, 1.05 fold enrichment (6-mer frequency, TF over GST control); with ETV1 it was 1.12 fold enrichment (6-mer frequency, TF over GST control). For the same sequence, the binding signal with ERF was 1.1 fold enrichment (6-mer frequency, TF over GST control); with ETV3L, 1.1 fold enrichment (6-mer frequency, TF over GST control); with ETS2, 1.04 fold enrichment (6-mer frequency, TF over GST control); with SPDEF, 1.01 fold enrichment (6-mer frequency, TF over GST control); in the assay with ETV7, 1.05 fold enrichment (6-mer frequency, TF over GST control); with ETV3 it was 1.02 fold enrichment (6-mer frequency, TF over GST control). Also, in the assay with ETV6, the binding signal was 1.03 fold enrichment (6-mer frequency, TF over GST control).
